# Among all 39,000 compounds or so, about 3,300 (8.5%) were called active. Shown is part of a subset that was picked to be rich in actives.
# Tested on: HepG2
# Assay: cytotoxicity call (relative viability < 0.9)
# Settings: 10 µM
row,SMILES,cytotoxicity call
1,C[C@H]1CN([C@@H](C)CO)S(=O)(=O)c2ccc(Br)cc2O[C@@H]1CN(C)C(=O)c1cnccn1,inactive
2,C[C@@H]1CN([C@H](C)CO)C(=O)Cc2cc(NC(=O)C3CCCCC3)ccc2O[C@@H]1CN(C)Cc1ccc(Cl)c(Cl)c1,inactive
3,COc1ccc(S(=O)(=O)Nc2ccc3c(c2)C(=O)N([C@H](C)CO)C[C@H](C)[C@H](CN(C)S(=O)(=O)c2ccc(F)cc2)O3)cc1,inactive
4,COc1ccc([C@H]2CC=CC[C@H](C)Oc3ccccc3C(=O)N(C)[C@@H](Cc3ccccc3)C(=O)N2)c(OC)c1,inactive
5,COc1ccc(NC(=O)N(C)C[C@H]2OCCCC[C@@H](C)Oc3ccc(NS(=O)(=O)c4ccc(C)cc4)cc3C(=O)N([C@@H](C)CO)C[C@@H]2C)cc1,inactive
6,NC(=O)NCC#Cc1ccc2c(c1)[C@]1(C(=O)N2)[C@H](C(=O)N2CCN(c3ncccn3)CC2)[C@H]2C(=O)O[C@H](c3ccccc3)[C@H](c3ccccc3)N2[C@@H]1c1ccccc1OCCO,inactive
7,C[C@@H]1CCCCO[C@@H](CN(C)C(=O)Nc2cccc3ccccc23)[C@H](C)CN([C@H](C)CO)C(=O)c2cc(NC(=O)Cc3ccccc3)ccc2O1,inactive
8,CC(C)NC(=O)N(C)C[C@@H]1Oc2cc(-c3ccccc3F)ccc2S(=O)(=O)N([C@H](C)CO)C[C@@H]1C,inactive
9,C[C@@H]1CN([C@H](C)CO)C(=O)c2cc(-c3ccc(F)cc3)cnc2O[C@@H]1CN(C)C(=O)Cc1ccccn1,inactive
10,COC(=O)c1c(CC[C@@H](CO)NC(=O)N[C@H](Cn2cc(C3(O)CCCCC3)nn2)C(C)C)oc(C(C)=O)c1C(=O)OC,inactive
11,C=CC[C@@H](CC(=O)N[C@@H](CO)Cc1ccccc1)C(=O)NC[C@H](OC(=O)[C@@H](CC=C)Cc1ccc(F)cc1)c1ccccc1,inactive
12,C[C@@H]1CN([C@H](C)CO)C(=O)c2cc(NC(=O)Nc3ccc(F)cc3)ccc2O[C@@H]1CN(C)Cc1ccc(-c2ccccc2)cc1,active
13,Cc1cccc(-c2nc3ccccc3n2CCC(C)C)c1,inactive
14,C[C@@H]1CN([C@@H](C)CO)S(=O)(=O)c2ccc(C#CC3CCCCC3)cc2O[C@@H]1CN(C)C(=O)Cc1ccncc1,inactive
15,CC(C)(C)[S@](=O)N1Cc2cc(C(=O)N[C@@H]3CCN(Cc4ccccc4)C3)nc(-c3cccc(-c4ccncc4)c3)c2[C@@H]1CCO,inactive
16,C[C@@H]1CN([C@H](C)CO)C(=O)c2cccc(NC(=O)NC3CCCCC3)c2O[C@H]1CN(C)C(=O)Nc1ccc(C(F)(F)F)cc1,active
17,Oc1c(Br)cc(Br)c2cccnc12,active
18,COc1ccc(S(=O)(=O)Nc2ccc3c(c2)C(=O)N([C@H](C)CO)C[C@H](C)[C@@H](CN(C)Cc2ccc(Cl)c(Cl)c2)OCCCC[C@@H](C)O3)cc1,active
19,C[C@@H]1CN([C@H](C)CO)S(=O)(=O)c2ccc(C#Cc3ccncc3)cc2O[C@H]1CN(C)S(=O)(=O)c1ccccc1,active
20,Cn1ccc(C(=O)N2CC[C@@H]3OCCN(S(C)(=O)=O)[C@@H]3C2)n1,inactive
21,C=CCC[C@@H](Cc1ccc(F)cc1)C(=O)OC[C@@H](NC(=O)[C@@H](CC=C)CC(=O)N[C@@H](CO)Cc1ccccc1)C(C)(C)C,inactive
22,O=C(N/N=C/[C@H](O)[C@@H](O)[C@@H](O)[C@H](O)C(=O)O)c1ccccc1O,active

row,SMILES,cytotoxicity call
1,CCOC(=O)[C@@](C)(N)Cc1ccc(O)c(O)c1,inactive
2,C[C@H]1CN([C@@H](C)CO)C(=O)c2cc(C#CCc3ccccc3)cnc2O[C@@H]1CN(C)CC1CCOCC1,inactive
3,C[C@H](CO)N1C[C@H](C)[C@H](CN(C)S(=O)(=O)c2ccc(Cl)cc2)OCCCC[C@H](C)Oc2ccc(NC(=O)NC3CCCCC3)cc2C1=O,inactive
4,C[C@@H]1CCCCO[C@@H](CN(C)Cc2ccc(Cl)c(Cl)c2)[C@@H](C)CN([C@H](C)CO)C(=O)c2cc(NC(=O)CCC(F)(F)F)ccc2O1,inactive
5,Cc1noc(C)c1NC(=O)Nc1ccc2c(c1)C(=O)N([C@@H](C)CO)C[C@H](C)[C@H](CN(C)S(=O)(=O)c1ccc(F)cc1)OCCCC[C@H](C)O2,inactive
6,Cc1cc(C(=O)Nc2cccc3c2O[C@@H](CN(C)S(=O)(=O)c2ccc(Cl)cc2)[C@@H](C)CN([C@@H](C)CO)C3=O)n(C)n1,inactive
7,C[C@H]1CN([C@@H](C)CO)C(=O)Cc2cc(NC(=O)Nc3ccccc3)ccc2O[C@@H]1CN(C)Cc1ccc(C(F)(F)F)cc1,active
8,N=C(CN1CCCCC1)NO,inactive
9,COCC(=O)N1C[C@H](C)[C@H](OC)CN(C)C(=O)c2cc(NC(=O)Nc3ccccc3)ccc2OC[C@H]1C,inactive
10,O=C1c2ccccc2[C@@]2(Cc3ccccc3N(CC(F)(F)F)C2=O)[C@H](c2ccc(CO)cc2)N1C1CCCCC1,inactive
11,C[C@@H]1CCCCO[C@H](CN(C)Cc2ccc(Cl)c(Cl)c2)[C@@H](C)CN([C@H](C)CO)C(=O)c2cc(NC(=O)NC3CCCCC3)ccc2O1,inactive
12,COCC(=O)N1C[C@@H](C)[C@@H](OC)CN(C)C(=O)c2cc(NC(=O)c3cc(C)on3)ccc2OC[C@@H]1C,inactive
13,C[C@@H]1CCCCO[C@H](CN(C)Cc2ccc3c(c2)OCO3)[C@@H](C)CN([C@@H](C)CO)C(=O)c2cc(NS(=O)(=O)c3ccc(Cl)cc3)ccc2O1,inactive
14,CCCN(C)C[C@@H]1OCCCC[C@@H](C)Oc2ccc(NC(=O)Nc3ccc(C(F)(F)F)cc3)cc2C(=O)N([C@H](C)CO)C[C@H]1C,inactive
15,CCO[C@@H]1OC(C(=O)N2CCN(Cc3ccc4c(c3)OCO4)CC2)=C[C@H](c2ccc3c(c2)OCO3)[C@H]1CCCO,inactive
16,COc1ccc(NC(=O)Nc2ccc3c(c2)CC(=O)N([C@H](C)CO)C[C@@H](C)[C@@H](CN(C)Cc2ccc(C(=O)Nc4ccccc4N)cc2)O3)cc1,active
17,C[C@H](CO)N1C[C@H](C)[C@H](CN(C)S(C)(=O)=O)Oc2ccc(NC(=O)CCN3CCOCC3)cc2CC1=O,inactive
18,C[C@@H]1CCCCO[C@@H](CN(C)C(=O)Nc2ccc(C(F)(F)F)cc2)[C@H](C)CN([C@@H](C)CO)C(=O)c2cc(NS(=O)(=O)c3ccc(F)cc3)ccc2O1,active
19,Cc1noc(C)c1S(=O)(=O)N(C)C[C@H]1Oc2ccc(NS(=O)(=O)c3ccccc3)cc2CC(=O)N([C@H](C)CO)C[C@H]1C,inactive
20,C[C@@H]1CN([C@H](C)CO)C(=O)c2cccc(NC(=O)Nc3cccc4ccccc34)c2O[C@@H]1CN(C)S(=O)(=O)c1ccc(Cl)cc1,inactive
21,COC[C@H]1C[C@@H](c2nc(-c3ccc4c(c3)COc3cc5c(ccc6[nH]c([C@@H]7CC[C@H](C)N7C(=O)[C@@H](NC(=O)OC)C(C)C)nc65)cc3-4)c[nH]2)N(C(=O)[C@H](NC(=O)OC)c2ccccc2)C1,inactive
22,COc1ccc(CN(C)C[C@H]2OCCCC[C@@H](C)Oc3ccc(NS(=O)(=O)c4ccc(OC)cc4)cc3C(=O)N([C@H](C)CO)C[C@H]2C)cc1,inactive
